In the library only some 0.56% were active in any assay of this set; here they are far more common.
Vif imaging – HIV Vif inhibition; AID 602346; HEK293T cells, Vif self-association by quenched fluorescence, imaging, 24 h; inhibition, % at 7.49 µM; 340,000 tested, 0.35% active; in the data active = inhibition above about 50%, passing the limit was not always enough; inconclusive = no clear call, values can overlap the other calls; inactive = below about 31%
Glyco luc inh – blocks N-linked glycosylation in D54 reporter cells; D54 ERlucT glycosylation luciferase reporter, 24 h; percent of 100 nM tunicamycin response; reporter increase, % at 12.5 µM; 360,000 tested, 0.23% active; AID 588692;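 active = mean luciferase reporter signal, scaled so untreated is 0 and the glycosylation-blocking control 100, at or above a set limit in every replicate; inconclusive = mean reaches the limit but not every replicate does; inactive = mean below the limit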;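 also: luciferase carries N-glycosylation sites so blocking glycosylation raises the light; 0% = median of neutral control wells and 100% = median of 100 nM tunicamycin wells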
PDI turbidity – blocks human protein disulfide isomerase activity; P07237; PDI insulin aggregation turbidity, A650, 90 min; inhibition, % at 10 µM; 350,000 tested, 0.052% active; AID 588391;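 active = mean inhibition across replicates of 30% or more, whatever share of single replicates reach that level; inconclusive = mean inhibition below 30% while every single replicate reaches 30%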
Target sequence (P07237 whole entry, looked up): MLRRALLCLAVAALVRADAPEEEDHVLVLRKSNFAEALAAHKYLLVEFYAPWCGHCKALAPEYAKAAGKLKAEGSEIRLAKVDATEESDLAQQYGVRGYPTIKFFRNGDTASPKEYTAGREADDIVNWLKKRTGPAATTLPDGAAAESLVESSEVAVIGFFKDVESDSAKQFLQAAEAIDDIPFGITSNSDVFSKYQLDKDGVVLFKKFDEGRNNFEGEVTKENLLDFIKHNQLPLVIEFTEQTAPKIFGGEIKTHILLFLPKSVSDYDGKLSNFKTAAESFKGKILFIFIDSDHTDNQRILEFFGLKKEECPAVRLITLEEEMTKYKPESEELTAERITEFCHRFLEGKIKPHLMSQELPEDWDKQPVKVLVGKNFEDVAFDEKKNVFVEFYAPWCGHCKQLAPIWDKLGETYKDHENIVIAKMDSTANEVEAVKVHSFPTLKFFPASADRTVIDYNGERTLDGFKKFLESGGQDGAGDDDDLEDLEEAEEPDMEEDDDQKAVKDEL
ERp5 block – blocks human ERp5 reductase activity on insulin; AID 651711; inhibition, % at 9.99 µM; 350,000 tested, 0.05% active; Q15084; ERp5 insulin aggregation, absorbance 650 nm, 90 min;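 active = mean replicate inhibition above about 25%, with every replicate also reaching it, limit read from the data, passing the limit was not always enough; inconclusive = only one of those two criteria met; inactive = neither criterion met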
PvdQ inh – blocks Pseudomonas aeruginosa PvdQ acylase activity; purified PvdQ acylase, fluorescence plate reader; inhibition, % at 10 µM; 340,000 tested, 0.063% active; AID 488965; in the data active = inhibition above about 30%, passing the limit was not always enough; inconclusive = no clear call, values can overlap the other calls;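 also: 0% = vehicle neutral wells and 100% = reference inhibitor wells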
* hit, by the source's call; u = inconclusive; x = no result given; + = active, no number.

SMILES | Vif imaging | Glyco luc inh | PDI turbidity | ERp5 block | PvdQ inh
C[C@H](CO)N1C[C@H](C)[C@H](CN(C)C(=O)CCC(F)(F)F)OCCCC[C@H](C)Oc2ccc(NS(=O)(=O)c3ccc(Cl)cc3)cc2C1=O | x | x | x | 81* | x
O=[N+]([O-])c1cc(C(F)(F)F)cc([N+](=O)[O-])c1NCCCNc1ccc([N+](=O)[O-])c2cccnc12 | -3 | -2 | -2 | x | 5
COc1ccc(Br)cc1/C(C)=N/NC1=NCCN1 | 5 | -1 | -2 | x | -23
Cc1cccc2cc(COC(=O)c3ccco3)c(=O)[nH]c12 | 64* | -1 | 11 | x | -17
Cc1ccc(-c2nnc3n2N=C(c2ccc(Br)cc2)CS3)cc1 | -6 | -2 | x | 5 | -16
CCCNC(=O)c1cc(C2CCCN(C(=O)c3cc(F)ccc3C)C2)on1 (stereo not drawn) | 4 | -2 | -8 | 2 | x
COc1ccc(C(=O)c2ccccc2Cl)cc1OC | u | 0 | -11 | -2 | 0
O=C(c1cccc(F)c1)N1CCC2(CC1)NCCc1[nH]cnc12 | 4 | 4 | 12 | 6 | 8
Cn1c(=O)cc(OCCCC(=O)NCc2ccccn2)c2ccccc21 | 9 | 13 | -8 | 5 | -4
Cc1ccc2nc(-c3ccc(NC(=O)CNC4CC4)cc3)sc2c1 | 6 | -10 | 7 | 0 | 3
Cc1ccc(C(=O)N/C(=C\c2sccc2C)C(=O)NCc2ccco2)cc1 | 51* | 2 | -9 | x | 4
CNc1cc(NS(=O)(=O)c2ccc(N)cc2)nc(NC)n1 | 53* | 2 | -9 | 4 | 8
Cc1onc(NC(=O)NC(=O)c2c(F)cccc2Cl)c1Br | 7 | 2 | -5 | -1 | -11
CCOC(=O)c1[nH]c(C)c(C(=O)Nc2cc(OC)ccc2OC)c1C | 54* | 35* | 0 | x | 4
CCc1ccc(/C=N/NC(=O)c2cc(-c3ccncc3)nc3ccccc23)s1 | 29 | 30* | -5 | x | -9
CC(C)CC#Cc1ccc2c(c1)O[C@H](CN(C)Cc1ccc(F)cc1)[C@@H](C)CN([C@@H](C)CO)S2(=O)=O | x | x | x | -2 | x
Cc1ccccc1-c1cccc([C@@H]2C[C@H]3[C@H](CON3C)CN2C(=O)CCc2ccccc2)c1 | -2 | -2 | 5 | -3 | -18
COc1cc2ccccc2c2c1CCCC2=O | 5 | -1 | -1 | x | -8
CCOc1ccc(NC(=O)CN2CCN(CC(=O)Nc3cc(OC)cc(OC)c3)CC2)cc1 | 7 | 0 | 3 | x | -9
COc1cccc2nc3c(C(=O)NCCN(C)C)cccc3cc12 | -34 | 49* | -4 | -9 | -12
C=Cc1cc2c(cc1O)CCC1C2CCC2(C)C(O)CCC12 (stereo not drawn) | 11 | 13 | 2 | 1 | 5
CCCCCOc1ccc(Br)cc1/C(C)=N/NC1=NCCN1 | 75* | -7 | 8 | x | -37
N#C/C(=C\c1ccc(F)cc1)c1nc(-c2ccco2)cs1 | 59* | 1 | 5 | u | -6
O=C(N/N=C/c1ccco1)c1cc(-c2ccncc2)nc2ccccc12 | x | 28* | -7 | 3 | -3
COc1ccccc1NS(=O)(=O)c1ccc(C(=O)N2CCCCCCC2)cc1 | -1 | -1 | 3 | -9 | 2
SMILES | Vif imaging | Glyco luc inh | PDI turbidity | ERp5 block | PvdQ inh
Oc1[nH]c(=S)sc1/C=C1\C(c2ccccc2)=Nc2ccccc21 | 69* | 1 | -11 | x | 5
CC(C)Nc1c(N)c(=O)oc2ccccc12 | 59* | 1 | 15 | x | -10
CC(CN1CCOCC1)(NS(=O)(=O)c1ccccc1)c1ccccc1 (stereo not drawn) | -3 | 2 | 0 | 1 | -4
COc1ccc(CC(NC(C)=O)C(=O)NC2CCN(C(=O)c3ccccc3F)CC2)cc1 (stereo not drawn) | 70* | -1 | 12 | 4 | -10
CN1CCN(CC(=O)N2CCn3c4c(c5cc(C6CCCCC6)ccc53)CCCC42)CC1 (stereo not drawn) | 98* | -10 | 0 | x | -16
CC(=O)Nc1ccc(S(=O)(=O)NCC(=O)OCC(=O)NC23CC4CC(CC(C4)C2)C3)cc1 | 75* | 1 | -3 | x | 2
COc1cc(OC)c(OC)cc1/C=N/NC(=O)CCc1c(C)n[nH]c1C | u | 0 | 6 | 2 | -11
CC(CN)(NS(=O)(=O)c1ccccc1)c1ccccc1 (stereo not drawn) | 66* | -1 | 6 | -7 | 5
Cc1ccccc1CNCCCSc1ncccn1 | -3 | 0 | -5 | -3 | -24
COc1ccc(Cl)cc1C(=O)NCCN(C)C | 1 | -2 | 2 | x | 3
CCOc1ccc(NC(=O)CN(C)C(=O)c2cc(S(=O)(=O)N3CCCCC3)ccc2Cl)cc1OCC | 92* | 1 | 17 | 3 | 7
COc1ccc(-c2cnc3c(NC(C)=O)cc(-c4cc(F)ccc4OC)cn23)cc1OC | x | 8 | 7 | 9 | x
CCOc1ccccc1Nc1nnc(C)c(=O)[nH]1 | -8 | -2 | -2 | x | 2
N#Cc1c(-c2ccccc2)cc(C2CC2)nc1SCC(=O)c1cccs1 | 86* | 1 | 7 | x | -17
COc1ccc(C(=O)Nc2cc(OC)c(NC(=O)Nc3ccccc3)cc2OC)cc1 | 73* | -2 | 7 | -1 | x
NCCOc1ccccc1-c1ccccc1 | 50* | -1 | 4 | x | -18
COC1CCN(C(=O)C2CCC(=O)N(C3CCCCCC3)C2)CC1 (stereo not drawn) | -4 | 2 | 12 | 6 | -14
CN1C(=O)c2cc(NC(=O)Nc3ccccc3F)ccc2OC[C@H]2O[C@@H](CC(=O)NCc3ccc(-c4ccccc4)cc3)CC[C@@H]21 | x | x | x | 3 | x
CC(C)(C)c1cc(C(=O)N/N=C/c2ccco2)n[nH]1 | 62* | 1 | 7 | x | -6
O=C(c1ccc(Br)cc1)c1cc([N+](=O)[O-])ccc1N1CCCCC1 | 63* | 4 | 25 | x | -3
COc1cc(O)c(C(=O)/C=C/c2ccccc2)c(OC)c1 | 8 | 42* | x | 0 | 0
COc1ccc(C(CNC(=O)c2ccc(S(=O)(=O)Nc3cccc(C)c3C)cc2)N2CCOCC2)cc1 (stereo not drawn) | -4 | -4 | -9 | 2 | -3
CC(=O)N1CCN(CC(=O)Nc2c(Cl)cc(Cl)cc2Cl)CC1 | 0 | 0 | -1 | -2 | -15
O=C(NCc1ccccc1C(F)(F)F)c1cccc2c1C(=O)c1ccc(N3CCC(N4CCCCC4)CC3)cc1S2(=O)=O | 75* | -21 | 1 | -7 | x
CC(/C=N/NC(=O)c1cc(-c2ccc(C)s2)[nH]n1)=C\c1ccccc1 | 2 | 27* | -4 | 3 | -13
SMILES | Vif imaging | Glyco luc inh | PDI turbidity | ERp5 block | PvdQ inh
Oc1ccc(/C=C/c2nc(-c3ccccc3O)n(-c3ccccc3)n2)cc1 | 2 | -7 | 48* | x | -6
CCC(C(=O)OCC(=O)Nc1ccc(C(N)=O)cc1)c1ccccc1 (stereo not drawn) | 11 | 0 | 15 | -1 | 7
Cn1cnc([N+](=O)[O-])c1Oc1ccc2ccccc2c1 | -19 | 47* | -3 | x | 1
CCc1ccc(C(=O)CN2CCSC2=N)cc1 | 0 | -10 | -5 | 0 | -4
N#CC(c1ccccc1)c1cccc(Cl)n1 (stereo not drawn) | 6 | 1 | 1 | -7 | 103*
O=C1OCCC1=COCCOC=C1CCOC1=O | 18 | 1 | 8 | 1 | x
O=C(COC(=O)c1cc(S(=O)(=O)N2CCOCC2)ccc1Cl)c1ccc[nH]1 | 8 | 2 | 13 | 8 | x
